According to ChEMBL document CHEMBL1961873, “Compounds: GSK PKIS; Assays: Nanosyn kinase panel” (2012):

Experiments:
[1] = biological target: Ribosomal protein S6 kinase alpha-6 (Homo sapiens) (UniProt Q9UK32); settings: at 1 µM;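 note: each value is a mean inhibition of RSK4 from a GSK PKIS panel screen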
[2] = biological target: T1, Serine/threonine-protein kinase Sgk1 (Homo sapiens) (UniProt O00141); settings: at 0.1 µM
T1 sequence (whole entry): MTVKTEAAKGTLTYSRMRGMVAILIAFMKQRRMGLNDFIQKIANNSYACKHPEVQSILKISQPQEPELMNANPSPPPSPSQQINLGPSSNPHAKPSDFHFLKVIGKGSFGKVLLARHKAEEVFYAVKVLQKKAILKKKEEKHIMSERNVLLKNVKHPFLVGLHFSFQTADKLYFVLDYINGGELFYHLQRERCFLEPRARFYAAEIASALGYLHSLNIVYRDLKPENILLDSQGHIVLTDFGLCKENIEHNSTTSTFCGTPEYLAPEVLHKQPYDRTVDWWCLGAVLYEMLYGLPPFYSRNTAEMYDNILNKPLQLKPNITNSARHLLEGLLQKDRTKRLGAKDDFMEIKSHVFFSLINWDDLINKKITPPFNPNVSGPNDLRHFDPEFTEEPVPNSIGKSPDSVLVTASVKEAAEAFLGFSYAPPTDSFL

[3] = biological target: T1, Serine/threonine-protein kinase Sgk1 (Homo sapiens); settings: at 1 µM
[4] = biological target: T2, Serine/threonine-protein kinase Sgk2 (Homo sapiens) (UniProt Q9HBY8); settings: at 0.1 µM
T2 sequence (whole entry): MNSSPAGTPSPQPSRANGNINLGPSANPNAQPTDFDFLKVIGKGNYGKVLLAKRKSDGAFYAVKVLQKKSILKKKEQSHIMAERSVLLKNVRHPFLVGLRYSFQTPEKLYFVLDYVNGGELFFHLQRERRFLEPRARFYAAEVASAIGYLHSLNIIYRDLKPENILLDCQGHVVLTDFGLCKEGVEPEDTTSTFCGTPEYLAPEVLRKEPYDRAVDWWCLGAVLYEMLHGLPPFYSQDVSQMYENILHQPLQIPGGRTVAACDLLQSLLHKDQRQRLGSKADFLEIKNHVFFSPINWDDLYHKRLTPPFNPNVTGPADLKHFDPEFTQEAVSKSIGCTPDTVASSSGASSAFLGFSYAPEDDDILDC

[5] = biological target: T2, Serine/threonine-protein kinase Sgk2 (Homo sapiens); settings: at 1 µM
[6] = biological target: T3, Serine/threonine-protein kinase Sgk3 (Homo sapiens) (UniProt Q96BR1); settings: at 0.1 µM
T3 sequence (whole entry): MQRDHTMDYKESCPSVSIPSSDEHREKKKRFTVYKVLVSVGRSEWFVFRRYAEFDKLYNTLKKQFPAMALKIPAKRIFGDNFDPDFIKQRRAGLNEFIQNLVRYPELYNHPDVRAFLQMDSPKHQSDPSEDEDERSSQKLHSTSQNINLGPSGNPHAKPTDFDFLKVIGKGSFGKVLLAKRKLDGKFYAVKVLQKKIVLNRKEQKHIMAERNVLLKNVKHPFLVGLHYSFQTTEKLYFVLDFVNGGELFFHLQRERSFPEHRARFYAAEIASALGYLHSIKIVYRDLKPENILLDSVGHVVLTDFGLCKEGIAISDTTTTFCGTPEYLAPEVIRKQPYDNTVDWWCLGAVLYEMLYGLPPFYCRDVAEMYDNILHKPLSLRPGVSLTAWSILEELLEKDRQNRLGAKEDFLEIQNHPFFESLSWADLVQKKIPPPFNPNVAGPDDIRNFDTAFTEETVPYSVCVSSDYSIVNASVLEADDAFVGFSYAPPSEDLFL

[7] = biological target: T3, Serine/threonine-protein kinase Sgk3 (Homo sapiens); settings: at 1 µM
[8] = biological target: 5'-AMP-activated protein kinase catalytic subunit alpha-1 (Homo sapiens) (UniProt Q13131); settings: at 0.1 µM
Sequence of 5'-AMP-activated protein kinase catalytic subunit alpha-1 (Homo sapiens) (Q13131 whole entry, looked up): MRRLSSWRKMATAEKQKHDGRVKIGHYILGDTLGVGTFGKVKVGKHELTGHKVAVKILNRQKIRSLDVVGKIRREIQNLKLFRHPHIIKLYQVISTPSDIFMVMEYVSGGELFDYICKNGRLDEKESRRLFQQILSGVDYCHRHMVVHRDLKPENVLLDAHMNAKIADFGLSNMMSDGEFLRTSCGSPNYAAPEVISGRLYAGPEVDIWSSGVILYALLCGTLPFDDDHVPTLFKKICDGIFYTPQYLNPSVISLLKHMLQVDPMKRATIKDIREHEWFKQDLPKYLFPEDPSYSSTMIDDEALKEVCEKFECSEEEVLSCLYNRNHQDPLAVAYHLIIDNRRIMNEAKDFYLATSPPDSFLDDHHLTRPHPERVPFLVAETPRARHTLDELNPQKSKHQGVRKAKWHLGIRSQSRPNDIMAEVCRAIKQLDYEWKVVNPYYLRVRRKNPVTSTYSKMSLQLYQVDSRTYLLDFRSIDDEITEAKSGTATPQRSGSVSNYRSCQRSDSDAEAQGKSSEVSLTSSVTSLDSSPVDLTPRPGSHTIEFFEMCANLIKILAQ

[9] = biological target: 5'-AMP-activated protein kinase catalytic subunit alpha-1 (Homo sapiens) (UniProt Q13131); settings: at 1 µM
[10] = biological target: 5'-AMP-activated protein kinase catalytic subunit alpha-2 (Homo sapiens) (UniProt P54646); settings: at 0.1 µM
Sequence of 5'-AMP-activated protein kinase catalytic subunit alpha-2 (Homo sapiens) (P54646 whole entry, looked up): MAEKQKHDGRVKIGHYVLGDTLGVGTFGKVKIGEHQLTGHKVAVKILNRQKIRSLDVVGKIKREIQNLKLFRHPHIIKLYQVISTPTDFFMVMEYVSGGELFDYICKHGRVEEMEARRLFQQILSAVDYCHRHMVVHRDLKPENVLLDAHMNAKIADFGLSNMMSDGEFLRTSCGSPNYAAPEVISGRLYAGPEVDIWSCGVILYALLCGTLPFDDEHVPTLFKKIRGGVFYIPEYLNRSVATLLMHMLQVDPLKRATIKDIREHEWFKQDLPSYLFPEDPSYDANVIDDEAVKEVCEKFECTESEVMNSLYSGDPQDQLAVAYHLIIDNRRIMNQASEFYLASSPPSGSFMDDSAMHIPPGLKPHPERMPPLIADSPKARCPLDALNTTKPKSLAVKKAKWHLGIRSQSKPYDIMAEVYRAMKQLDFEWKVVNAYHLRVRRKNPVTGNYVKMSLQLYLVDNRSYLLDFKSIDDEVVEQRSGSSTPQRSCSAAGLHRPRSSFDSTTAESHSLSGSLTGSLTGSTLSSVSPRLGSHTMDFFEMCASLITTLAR

[11] = biological target: 5'-AMP-activated protein kinase catalytic subunit alpha-2 (Homo sapiens) (UniProt P54646); settings: at 1 µM
[12] = biological target: T4, NUAK family SNF1-like kinase 1 (Homo sapiens) (UniProt O60285); settings: at 0.1 µM
T4 sequence (whole entry): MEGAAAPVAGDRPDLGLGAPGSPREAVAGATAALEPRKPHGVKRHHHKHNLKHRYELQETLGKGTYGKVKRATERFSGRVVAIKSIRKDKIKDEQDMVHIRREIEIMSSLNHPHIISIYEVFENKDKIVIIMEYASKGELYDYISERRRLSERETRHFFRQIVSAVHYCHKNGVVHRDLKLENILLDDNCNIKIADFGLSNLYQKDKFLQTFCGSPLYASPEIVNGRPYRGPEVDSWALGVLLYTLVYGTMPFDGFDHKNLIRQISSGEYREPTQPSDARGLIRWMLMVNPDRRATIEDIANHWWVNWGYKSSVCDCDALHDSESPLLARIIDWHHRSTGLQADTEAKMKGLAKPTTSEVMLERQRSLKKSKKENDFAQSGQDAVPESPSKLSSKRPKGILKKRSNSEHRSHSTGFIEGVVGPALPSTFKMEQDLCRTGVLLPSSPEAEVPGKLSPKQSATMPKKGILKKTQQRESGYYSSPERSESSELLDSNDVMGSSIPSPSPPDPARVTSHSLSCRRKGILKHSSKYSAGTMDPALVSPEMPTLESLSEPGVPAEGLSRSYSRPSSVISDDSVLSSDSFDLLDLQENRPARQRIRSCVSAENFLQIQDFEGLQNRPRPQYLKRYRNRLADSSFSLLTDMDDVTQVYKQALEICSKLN

[13] = biological target: T4, NUAK family SNF1-like kinase 1 (Homo sapiens); settings: at 1 µM
[14] = biological target: T5, Serine/threonine-protein kinase BRSK1 (Homo sapiens) (UniProt Q8TDC3); settings: at 0.1 µM
T5 sequence (whole entry): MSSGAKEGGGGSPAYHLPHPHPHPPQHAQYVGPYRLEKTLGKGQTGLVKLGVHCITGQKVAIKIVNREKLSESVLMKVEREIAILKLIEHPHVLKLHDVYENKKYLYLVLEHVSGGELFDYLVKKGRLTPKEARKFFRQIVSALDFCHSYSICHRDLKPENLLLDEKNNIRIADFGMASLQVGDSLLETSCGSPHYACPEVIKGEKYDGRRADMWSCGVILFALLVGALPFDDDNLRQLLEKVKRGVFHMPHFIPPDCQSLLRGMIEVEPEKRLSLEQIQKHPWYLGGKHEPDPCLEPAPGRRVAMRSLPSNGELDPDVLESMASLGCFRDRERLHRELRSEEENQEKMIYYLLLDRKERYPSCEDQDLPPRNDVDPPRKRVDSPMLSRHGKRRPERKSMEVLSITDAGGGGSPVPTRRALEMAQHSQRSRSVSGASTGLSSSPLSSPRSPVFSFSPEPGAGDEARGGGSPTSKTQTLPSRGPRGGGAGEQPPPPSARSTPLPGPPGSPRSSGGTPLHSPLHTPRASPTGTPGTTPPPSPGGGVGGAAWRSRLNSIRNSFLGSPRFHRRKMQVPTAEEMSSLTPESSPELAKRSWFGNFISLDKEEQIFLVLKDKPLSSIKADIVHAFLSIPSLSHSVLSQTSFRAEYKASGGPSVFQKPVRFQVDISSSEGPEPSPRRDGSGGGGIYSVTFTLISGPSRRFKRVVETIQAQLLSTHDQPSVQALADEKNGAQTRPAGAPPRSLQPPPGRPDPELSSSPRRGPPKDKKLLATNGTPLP

[15] = biological target: T5, Serine/threonine-protein kinase BRSK1 (Homo sapiens); settings: at 1 µM
[16] = biological target: T6, Serine/threonine-protein kinase BRSK2 (Homo sapiens) (UniProt Q8IWQ3); settings: at 0.1 µM
T6 sequence (whole entry): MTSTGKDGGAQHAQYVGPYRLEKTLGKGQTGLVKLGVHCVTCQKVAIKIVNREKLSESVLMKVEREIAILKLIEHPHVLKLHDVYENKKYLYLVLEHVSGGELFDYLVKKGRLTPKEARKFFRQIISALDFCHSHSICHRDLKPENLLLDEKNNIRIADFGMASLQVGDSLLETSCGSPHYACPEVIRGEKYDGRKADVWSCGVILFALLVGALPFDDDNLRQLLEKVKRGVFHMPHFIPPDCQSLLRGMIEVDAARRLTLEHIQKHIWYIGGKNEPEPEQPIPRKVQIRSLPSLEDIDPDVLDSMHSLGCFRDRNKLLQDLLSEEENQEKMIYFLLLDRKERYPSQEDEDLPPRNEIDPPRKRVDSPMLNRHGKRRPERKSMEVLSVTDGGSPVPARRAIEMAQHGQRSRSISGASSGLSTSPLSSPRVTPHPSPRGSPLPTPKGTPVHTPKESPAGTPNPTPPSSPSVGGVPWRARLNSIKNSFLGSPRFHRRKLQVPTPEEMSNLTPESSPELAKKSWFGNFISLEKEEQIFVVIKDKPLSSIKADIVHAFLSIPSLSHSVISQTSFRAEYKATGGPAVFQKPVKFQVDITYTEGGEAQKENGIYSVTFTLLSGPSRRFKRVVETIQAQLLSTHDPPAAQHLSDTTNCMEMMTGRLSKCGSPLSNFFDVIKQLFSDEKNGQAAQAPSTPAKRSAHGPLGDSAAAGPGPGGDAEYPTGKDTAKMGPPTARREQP

[17] = biological target: T6, Serine/threonine-protein kinase BRSK2 (Homo sapiens); settings: at 1 µM
[18] = biological target: Calcium/calmodulin-dependent protein kinase type 1D (Homo sapiens) (UniProt Q8IU85); settings: at 0.1 µM
Sequence of Calcium/calmodulin-dependent protein kinase type 1D (Homo sapiens) (Q8IU85 whole entry, looked up): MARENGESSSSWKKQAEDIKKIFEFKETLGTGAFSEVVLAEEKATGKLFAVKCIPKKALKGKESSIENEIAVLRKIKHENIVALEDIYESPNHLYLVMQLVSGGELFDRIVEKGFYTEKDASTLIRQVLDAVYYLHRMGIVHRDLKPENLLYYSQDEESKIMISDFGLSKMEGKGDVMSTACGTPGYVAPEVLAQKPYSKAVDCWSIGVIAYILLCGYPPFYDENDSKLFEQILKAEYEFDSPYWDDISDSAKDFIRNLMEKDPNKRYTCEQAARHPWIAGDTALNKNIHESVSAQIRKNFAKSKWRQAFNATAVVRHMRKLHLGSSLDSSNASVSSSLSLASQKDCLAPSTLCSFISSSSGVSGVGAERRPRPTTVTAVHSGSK

[19] = biological target: Calcium/calmodulin-dependent protein kinase type 1D (Homo sapiens) (UniProt Q8IU85); settings: at 1 µM
[20] = biological target: Calcium/calmodulin-dependent protein kinase type II subunit alpha (Homo sapiens) (UniProt Q9UQM7); settings: at 0.1 µM;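 note: reported values are averages (mean inhibition of CAMK2A)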
Sequence of Calcium/calmodulin-dependent protein kinase type II subunit alpha (Homo sapiens) (Q9UQM7 whole entry): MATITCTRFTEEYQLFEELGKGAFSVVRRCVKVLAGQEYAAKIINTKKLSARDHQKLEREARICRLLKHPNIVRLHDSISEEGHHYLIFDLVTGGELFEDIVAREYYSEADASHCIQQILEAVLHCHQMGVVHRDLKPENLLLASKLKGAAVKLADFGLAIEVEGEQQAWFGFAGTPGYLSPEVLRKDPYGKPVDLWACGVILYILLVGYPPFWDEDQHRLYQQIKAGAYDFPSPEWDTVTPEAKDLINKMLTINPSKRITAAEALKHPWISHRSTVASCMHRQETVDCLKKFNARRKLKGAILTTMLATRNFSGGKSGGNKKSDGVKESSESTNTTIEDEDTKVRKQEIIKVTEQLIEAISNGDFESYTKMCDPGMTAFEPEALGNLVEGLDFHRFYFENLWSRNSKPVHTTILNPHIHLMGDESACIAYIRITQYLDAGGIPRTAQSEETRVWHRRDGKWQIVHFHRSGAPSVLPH

Sequence of Ribosomal protein S6 kinase alpha-6 (Homo sapiens) (Q9UK32 whole entry): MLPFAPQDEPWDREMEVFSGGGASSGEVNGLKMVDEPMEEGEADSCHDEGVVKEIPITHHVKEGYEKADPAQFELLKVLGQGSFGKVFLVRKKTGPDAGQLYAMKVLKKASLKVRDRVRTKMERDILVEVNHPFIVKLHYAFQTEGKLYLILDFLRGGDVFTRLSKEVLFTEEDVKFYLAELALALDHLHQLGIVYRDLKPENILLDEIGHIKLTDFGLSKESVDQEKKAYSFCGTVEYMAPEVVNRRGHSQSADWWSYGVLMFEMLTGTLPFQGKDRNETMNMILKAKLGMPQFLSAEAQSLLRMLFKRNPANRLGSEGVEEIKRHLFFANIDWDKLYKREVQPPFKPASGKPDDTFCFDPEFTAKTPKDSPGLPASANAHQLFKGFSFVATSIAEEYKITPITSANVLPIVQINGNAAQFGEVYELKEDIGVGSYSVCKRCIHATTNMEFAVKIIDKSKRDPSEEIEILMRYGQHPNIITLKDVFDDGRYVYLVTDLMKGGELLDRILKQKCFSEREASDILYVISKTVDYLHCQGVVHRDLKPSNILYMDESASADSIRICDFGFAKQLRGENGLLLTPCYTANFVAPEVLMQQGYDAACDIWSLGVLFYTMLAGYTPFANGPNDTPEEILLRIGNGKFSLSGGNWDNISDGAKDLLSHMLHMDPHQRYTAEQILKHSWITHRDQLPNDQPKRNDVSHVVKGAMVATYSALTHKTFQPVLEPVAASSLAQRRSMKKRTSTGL

SMILES | inhibition [1] | inhibition [2] | inhibition [3] | inhibition [4] | inhibition [5] | inhibition [6] | inhibition [7] | inhibition [8] | inhibition [9] | inhibition [10] | inhibition [11] | inhibition [12] | inhibition [13] | inhibition [14] | inhibition [15] | inhibition [16] | inhibition [17] | inhibition [18] | inhibition [19] | inhibition [20]
CN(C)c1cc2c(Nc3ccc4nc(Cc5ccccc5)[nH]c4c3)ncnc2cn1 | 3.9% | 3.83% | 2.79% | 2.52% | 6.52% | 3.71% | 4.16% | 4.31% | 3.22% | 4.92% | 4.85% | 0.74% | 1.76% | 3.31% | 4.38% | 3.85% | 4.52% | 1.13% | 0.72% | 4.11%
Cn1cc(C=C2C(=O)Nc3cccnc32)c2ccccc21 | 10.2% | 1.6% | 5.51% | -2.41% | 1.75% | 1.35% | 0.63% | 5.84% | 14.8% | 4.46% | 8.64% | 8.91% | 44.5% | 4.71% | 12.3% | 6.03% | 12.3% | 0.99% | 2.41% | 1.58%
NS(=O)(=O)c1ccc(N/N=C2\C(=O)Nc3ccc(C(=O)NCCc4c[nH]cn4)cc32)cc1 | 22.2% | 4.44% | 14.1% | 4.28% | 5.53% | 3.07% | 4.22% | 57.3% | 86.6% | 23.9% | 63.6% | 54.2% | 83.5% | 21.6% | 63.5% | 34.6% | 74.9% | 1.24% | 3.93% | 5.62%
CCCN1CCC(Oc2cc(Nc3nc(Nc4cccc(F)c4C(N)=O)c4cc[nH]c4n3)c(OC)cc2Cl)CC1 | 4.14% | 0.54% | 0.96% | 0.41% | 1.93% | -0.88% | -2.21% | 3.28% | 8.12% | 1.83% | 6.28% | 7.21% | 9.7% | 0.4% | -0.28% | -0.51% | 0.24% | 3.19% | 23.1% | 0.13%
CCCN1CCC=C(c2ccc(Nc3nc(Nc4ccccc4C(N)=O)c4cc[nH]c4n3)c(C)c2)C1 | 38.9% | 1.16% | 5.7% | 1.55% | 1.12% | 2.67% | 2.94% | 4.78% | 29.5% | 8.68% | 14.5% | 48.4% | 69.8% | 3.51% | 4.05% | 2.36% | 6.53% | 1.21% | 12.8% | 3.75%
Cc1ccc(NC(=O)c2ccnc(N3CCCC3)c2)cc1-c1ccc(C(=O)NCC2CC2)cc1 | 4.24% | 5.73% | 4.14% | 2.67% | 6.84% | 1.32% | 1.99% | 6.18% | 7.1% | 6.89% | 8.93% | 5.1% | – | 3.85% | 3.6% | 2.81% | 4.83% | 0.91% | 2.39% | 4.45%
NS(=O)(=O)c1cccc(-c2ccc3c(NC(=O)C4CC4)n[nH]c3c2)c1 | 0.54% | 1.71% | 2.69% | 3.21% | -4.4% | 0.09% | 0.67% | -0.48% | 0.34% | 3.53% | -0.49% | 0.7% | 1.95% | 6.3% | 41.3% | 12.6% | 51.8% | -0.5% | -0.98% | -4.43%
